Screening data deposited in PubChem BioAssay by National Center for Advancing Translational Sciences (NCATS).
ELG1 genotox – inducers of genotoxicity in HEK293T ELG1-luciferase cells | Potency, µM (top dose mostly 46 µM), for the others: top-dose activity change, positive = activation, usual class: activators | AID 504466 | HEK293T ELG1-luciferase reporter, luminescence, 16 h | 330,000 compounds, 1.3% hits; further: % of control where 0% means no effect; nearly all actives have a fitted effect of over 60% in size
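16 hr compound incubation (37 °C, 5% CO2) of HEK293T cells carrying luciferase-tagged ELG1; luciferase then measured by ONE-Glo luminescence after 30 min at RT.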
Rab9 prom act – Rab9 promoter activation; 320,000 compounds, 2.8% hits; Huh7 Rab9 promoter-luciferase reporter, luminescence, 24 h; Potency, µM (titrated, usually from 9.22 µM), for the others: at the highest dose activation, negative = inhibition, hits mostly activators; further: % of control where 0% means no effect; nearly all actives have a fitted effect of over 60% in size
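Huh7 cells stably carrying a Rab9 promoter-luciferase reporter, 1500 cells per well in OP-MEM I with 10% FBS, treated with compound 24 hours at 37C. Luciferase activity read by luminescence after 10 minutes with Amplite reagent.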
FLuc modulator – inhibits or activates purified firefly luciferase, miR-21 counter-screen; AID 588342; 360,000 compounds, 6.9% hits; P08659; Potency, µM (top dose mostly 57.5 µM), for the others: top-dose activity change, negative = inhibition, most hits filed as inhibitors; purified FLuc, Km substrates, luminescence inhibition;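 further: plate controls were vehicle for no effect and reference inhibitor for full effect; nearly all actives have a fitted effect of over 55% in size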
Target sequence (P08659 whole entry, looked up): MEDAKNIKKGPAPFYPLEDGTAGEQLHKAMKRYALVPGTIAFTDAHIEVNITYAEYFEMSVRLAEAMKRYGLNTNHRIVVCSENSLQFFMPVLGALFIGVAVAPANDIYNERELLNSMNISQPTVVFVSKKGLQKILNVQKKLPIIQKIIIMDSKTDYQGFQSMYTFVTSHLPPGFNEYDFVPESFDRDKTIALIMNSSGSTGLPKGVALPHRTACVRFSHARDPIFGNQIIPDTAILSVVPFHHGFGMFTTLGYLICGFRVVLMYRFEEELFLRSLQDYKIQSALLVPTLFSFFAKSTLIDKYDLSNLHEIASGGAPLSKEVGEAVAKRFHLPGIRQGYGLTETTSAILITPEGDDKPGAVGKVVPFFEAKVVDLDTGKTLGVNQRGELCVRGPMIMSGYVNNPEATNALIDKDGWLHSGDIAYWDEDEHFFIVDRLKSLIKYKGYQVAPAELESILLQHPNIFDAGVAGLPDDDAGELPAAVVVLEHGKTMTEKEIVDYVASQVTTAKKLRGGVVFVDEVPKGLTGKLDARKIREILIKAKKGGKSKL
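Purified P. pyralis luciferase, 10 nM final, with Km-level 10 uM D-luciferin and 10 uM ATP in 50 mM Tris acetate pH 7.5, 10 mM Mg acetate, 0.01% Tween-20, 0.05% BSA; 6-point qHTS titration about 60 µM downward; luminescence read.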
SMN2 splice up – SMN2 splice variant enhancement; HEK293 SMN2-luciferase splicing reporter, luminescence, 30-36 h; Potency, µM (titrated, usually from 46.1 µM), for inactives: at the highest dose activity change, positive = activation, usual class: activators; 210,000 compounds, 2.8% hits; AID 1458; further: % of control where 0% means no effect; nearly all actives have a fitted effect of over 55% in size
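HEK293 cells carry an SMN2 minigene-luciferase reporter in which exon 7 inclusion puts luciferase in frame. Cells were seeded at 2000 cells/well, attached for 10-12 hours, then exposed to compounds for 30-36 hours at 37C before ONE-Glo luminescence.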
NPC1 promoter act – activates the NPC1 promoter | Huh7 NPC1 promoter luciferase reporter, 24 h | Potency, µM (series often up to 9.22 µM), for the others: at the highest dose activation, most hits filed as activators | 320,000 compounds, 2.4% hits | AID 485313; further: % of control where 0% means no effect; nearly all actives have a fitted effect of over 60% in size
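Luminescence from an NPC1 promoter-driven luciferase reporter in stably transfected Huh7 cells was measured after 24 h compound treatment at 37 °C, followed by 10 min ambient incubation with luciferase detection reagent.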
ELG1 DNA repair – inhibitors of ELG1-dependent DNA repair in HEK293T cells; 330,000 compounds, 2.3% hits; HEK293T ELG1-luciferase reporter, luminescence, 16 h; DNA damage induced by 5-fluorouridine; AID 504467; Potency, µM (doses to about 46.1 µM), inactives show at the highest dose activity change, negative = inhibition, hits mostly inhibitors; further: on the % scale 0 is the no-effect control and ±100 the full control effect; nearly all actives have a fitted effect of over 55% in size
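DMSO vehicle served as the neutral condition. Each well held 2,000 cells given 5-fluorouridine plus compound; after 16 hr at 37 °C/5% CO2, ONE-Glo was added and luciferase measured 30 min later.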
* marks the source's active call; other numbers are inactive results; ? = inconclusive; . = no result given. Hits are enriched below; roughly 9.2% of the tested compounds scored in any of these assays. The call rests on the fitted dose curve; in most records, active means well fitted curve in the direction sought with a large enough effect; inconclusive means small, poorly fitted or top-dose-only effect, or another doubt; inactive means no such curve, though single readings can be large; an effect the other way counts as inactive or inconclusive. Potency means the concentration at half of the fitted maximal effect.

SMILES | ELG1 genotox | Rab9 prom act | FLuc modulator | SMN2 splice up | NPC1 promoter act | ELG1 DNA repair
On1c(-c2ccccc2)nc2ccc(Cl)cc21 | 7.6% | ? | 16.9µM* | 12.6µM* | ? | ?
N#Cc1ccc(-c2nc3cc(Cl)ccc3c(=O)n2O)cc1 | -5.7% | -1.6% | 1.3% | . | -4.8% | 11.6µM*
CO[C@]12C[C@@H](COC(=O)c3cncc(Br)c3)CN(C)[C@@H]1Cc1cn(C)c3cccc2c13 | . | . | . | -7.5% | . | .
Cc1nc2nc(-c3ccc(Cl)cc3)cn2nc1C | ? | 0.355µM* | 1.07µM* | 0.708µM* | ? | ?
CCOC(=O)C1=C(COC(=O)c2cccc(N(C)C)c2)NC(=O)NC1C (stereo not given) | ? | 2.82µM* | 23.9µM* | . | ? | ?
Cc1c(C)c2ccc(OCC(=O)c3ccccc3)cc2oc1=O | ? | 3.55µM* | ? | . | 2.24µM* | ?
Fc1ccccc1NC(=S)N/N=C/c1ccccc1Br | 4.47µM* | 3.16µM* | 13.5µM* | 11.2µM* | ? | ?
CC(C)(C)NC(=O)c1cccc(NC(=O)c2ccc3c(c2)C(=O)N(C(C)(C)C)C3=O)c1 | 0.2% | -3.5% | 10.7µM* | . | 0.1% | ?
COCCCN=Cc1c(C)[nH]n(-c2ccc(Br)c(C)c2)c1=O | ? | 0.501µM* | 1.35µM* | 2.82µM* | 1.41µM* | ?
Oc1cc(-c2ccncc2)cc2cccnc12 | -8.0% | -35.0% | ? | . | -35.0% | 16.4µM*
Cc1c(-c2ccccc2)[nH]n2c(=O)c3c(nc12)CCCC3 | ? | ? | 15.1µM* | 11.2µM* | ? | ?
CCC(C)(C)c1ccc(OCCCC[n+]2ccc(C)cc2)c(C(C)(C)CC)c1 | -6.0% | -17.3% | 1.7% | -74.6% | -22.6% | 10.3µM*
COc1ccc(CCNC(=O)Cn2nnc(-c3ccc(OC)c(OC)c3)n2)cc1OC | -3.4% | -2.9% | -5.7% | -8.1% | -2.5% | ?
O=C(Nc1cccc(C(F)(F)F)c1)c1ccc2nc(-c3ccco3)c(-c3ccco3)nc2c1 | -25.0% | -4.0% | ? | -10.8% | -0.1% | 20.6µM*
CC(=O)c1ccc(NC(=O)c2cccs2)cc1 | 16.4µM* | 2.24µM* | 15.1µM* | 10µM* | 2.82µM* | ?
NC(=O)COC(=O)c1c2c(nc3ccccc13)CCCC2 | -9.7% | 6.2% | -4.0% | 2.2% | -5.7% | -0.5%
CC(C)(C)OC(=O)N1CCC(c2c(C(=O)NCCN3CCc4ccccc4C3)cnn2-c2ccc(F)cc2)CC1 | . | . | -1.7% | . | . | .
N#Cc1c(SCC(=O)Nc2nc3ccc(Br)cc3s2)sc2c(O)cc(=O)[nH]c12 | -0.3% | 25.6% | ? | . | 26.0% | 20.3%
COC(=O)c1sccc1NC(=O)CC1C(=O)NCCN1C(=O)Nc1ccccc1 (stereo not given) | -0.1% | -3.8% | 3.5% | . | 1.6% | ?
Cc1ccc(Cc2c(C)nc3nc(SCC(=O)NCCC(C)C)nn3c2C)cc1 | . | . | 0.2% | 3.0% | . | .
CCN(CC)C(=O)C(=O)N/N=C/c1ccc(F)cc1 | 1.3% | -0.1% | 0.0% | . | 0.2% | 11.5%
Cc1ccc2c(CC(=O)N3CCc4ccccc43)coc2c1 | ? | 3.98µM* | 4.26µM* | 14.1µM* | 3.55µM* | ?
COc1ccccc1NC(=O)c1ccc2c(c1)C(=O)N(c1ccccc1OC)C2=O | 5.7% | -4.9% | ? | . | -1.1% | -11.9%
COc1ccc(-c2nnn(CC(=O)OC3CCCCC3)n2)cc1OC | 1.9% | -2.6% | -9.7% | . | -0.4% | 8.7%
CCOC(=O)c1c(C)[nH]c(C)c1S(=O)(=O)NCC(=O)Nc1ccc(C)c(N(C)C)c1 | . | . | 5.5% | . | . | .
Cc1ccc2nc(-c3ccccc3)c(-c3ccccc3)nc2c1 | -7.6% | 1.9% | -11.2% | . | -2.8% | -5.1%
CCCCOc1ccc(C(=O)NCCS(=O)(=O)N2CCN(c3ccccc3OC)CC2)cc1 | . | . | -13.9% | . | . | .
